Assay results published in PubChem BioAssay (NCI).
This is part of a sample that, as a whole, favours compounds with a hit. Of some 83,000 tested, about 20% had one in any assay.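 Assay: single dose, 48 h. Readout: percent growth (0 = no net growth; negative = cell death). Active: <10.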 Calls of active or inactive are those of the source.

What follows are molecules tested on MDA-MB-468 breast (assay: NCI-60 one-dose screen, 48 h (100 = growth as untreated, 0 = no growth, -100 = all killed)). Settings: 10 µM unless noted.

Compound | growth
Oc1c(CN2CCCC2)cc(COCc2ccccc2)c2cccnc12 | -15.4% (active)
C[C@H]1OCC2(CCN(c3cnc(C(=O)Nc4cc(F)cc5cccnc45)cn3)CC2)[C@H]1N | -4.2% (active)
CC(=O)C1=C(O)C=C2Oc3c(C(=O)/C=C/c4ccccc4)c(O)c(C)c(O)c3[C@]2(C)C1=O | 30.3% (inactive)
O=C(c1ccccc1)c1cccc(C(Br)Br)c1 | 92.5% (inactive)
O=C(Nc1cc(-c2cccnc2)nc(NCCCN2CCOCC2)n1)c1cc(Br)cc(C(F)(F)F)c1 | 52.8% (inactive)
Fc1ccc(-n2cc(COc3ncnc4sc5c(c34)CCCC5)nn2)cc1Cl | 106% (inactive)
CCOC(=O)c1cnc2ccc(Cl)cc2c1NCCCN(C)C | -31.3% (active)
C/C=C(/C)C(=O)OC1C=C(CO)C(=O)C(OC(=O)/C(C)=C\C)C1C(C)C (stereo not given) | -50.9% (active)
CN(C)c1ccc(C(=S)c2ccc(N(C)C)cc2)cc1 | -12.3% (active)
COc1ccc(C(=O)NCCNc2nccc(-c3c(-c4ccc(F)cc4)nc4sccn34)n2)cc1 | 67.5% (inactive)
COc1ccc(NC2=CC(=O)C(C)=C(C)C2=O)cc1 | 57% (inactive)
CCOC(=O)C(Cc1ccc(OC)cc1)C(=O)OCC | 55.3% (inactive)
N#Cc1c(-c2ccccc2)cc(-c2ccccc2)n(CC(=O)NO)c1=O | 43.5% (inactive)
CCN(CCO)CCC(=O)c1ccc([N+](=O)[O-])cc1 | 98.1% (inactive)
Cc1nc2ccccc2c(/C=C/c2ccc(Cl)cc2)c1C(=O)/C=C/c1ccc(F)cc1 | -16.5% (active)
COc1cccc2c1C(=O)c1c(O)c3c(c(O)c1C2=O)C[C@@](O)(/C(C)=N/NC(=O)c1ccc(Cl)cc1)C[C@@H]3OC1CC(N)C(O)C(C)O1 (stereo not given in full) | -65.1% (active)
NC(N)=Nc1nc2ccccc2o1 | 106% (inactive)
O=c1[nH]n(-c2ccccc2)c(=O)cc1Cl | 101% (inactive)
O=C(CCl)NNc1nccc(Nc2ccc(S(=O)(=O)Nc3ccncc3)cc2)n1 | 31.5% (inactive)
COc1ccc2c(O)c(/C=C3\N=Nc4ccccc43)oc2c1C[C@H]1CCNC[C@H]1F | 75.6% (inactive)

Compound | growth
O=C(c1ccccc1)c1ccccc1Cl | 110% (inactive)
CCN(CC)CC(O)c1cc(-c2ccc(Cl)cc2)nc2c(C)c(Cl)ccc12 (stereo not given) | -88.6% (active)
O=C1C(=O)N(Cc2ccc(-c3ccccc3)cc2)c2ccc(OC(F)(F)F)cc21 | 25% (inactive)
COc1ccc(C2=NC(=O)NC2c2ccc(OC)cc2)cc1 (stereo not given) | 43.9% (inactive)
O=C(Nc1cccc(-n2cc(-c3ccncc3)c(-c3ccc(Cl)c(O)c3)n2)c1)Nc1cccc(C(F)(F)F)c1 | 10.5% (inactive)
Cc1cc(C)c(S(=O)(=O)Oc2ccccc2[N+](=O)[O-])c(C)c1 | -0.215% (active)
C=C(C)[C@@H]1CC[C@]2(C)[C@H](CC=C3[C@@H]4[C@@H](C)[C@H](C)CC[C@]4(C(N)=O)CC[C@]32C)[C@@]1(C)CCC#N | 0.182% [100 µM] (active)
COc1cc(C2CC(c3cccc(Nc4ccnc5cc(Cl)ccc45)c3)=NN2c2ccccc2)cc(OC)c1OC (stereo not given) | 82.1% (inactive)
COC(=O)[C@@H]1CCCN1C(=O)[C@@H]1CCCN1C(=O)[C@H](Cc1ccccc1)NC(=S)Nc1cc(C(F)(F)F)cc(C(F)(F)F)c1 | 89% (inactive)
CC(=O)C(/C=N/C(N)=O)=C(/C)O | 109% (inactive)
COc1cccc(-c2nn(-c3ccccc3)cc2-c2ccnc(N3CCOCC3)c2)c1 | 69.2% (inactive)
O=C1c2cccc3c(-c4ccc(-c5nc6c7ccccc7c7ccccc7c6[nH]5)cc4)ccc(c23)C(=O)N1CCN1CCNCC1 | 81.5% (inactive)
COc1ccc(/C=N/NC(=O)c2cn(C3CC3)c3c(OC)c(N4CC5CCCNC5C4)c(F)cc3c2=O)cc1 (stereo not given) | 89.4% (inactive)
CCNC(=O)N1CCc2cc(OC)c(OCCc3ccc(OC)cc3)cc2C1c1ccc(Cl)cc1C (stereo not given) | -1.44% (active)
CCCCCCNC(=O)Oc1ccc(/C(=C(/CC)Cc2ccccc2)c2ccc(OCCN3CCCCC3)cc2)cc1 | 86.3% (inactive)
CN1CCN(CCCOc2cccc3nc(Nc4ccc(Cl)c(F)c4)ccc23)CC1 | 33.2% (inactive)
CCOCC[P+](c1ccccc1)(c1ccccc1)c1ccccc1 | 2.17% (active)
COc1ccc(C2c3ccc4ccccc4c3Oc3nc(C)[nH]c(=O)c32)cc1 (stereo not given) | 111% (inactive)
CCSc1nc2c([nH]1)c(=O)n(C)c(=S)n2C | 109% (inactive)
COC(=O)c1ccc(CSc2nnc(-c3c(C)nc4ccc(C)cn34)o2)cc1 | 93.2% (inactive)
